Reference: article PMC7819943, “Rice protein-binding microarrays: a tool to detect cis-acting elements near promoter regions in rice”
Over roughly 68,000 sequences, “fluorescence intensity (a.u.)” has its median near 9,100; the highest 2% begin near 16,000. For the sample, the highest values were picked, then their nearest neighbours and some sequences at random.

Each sequence was assayed against OsWRKY34 (Oryza sativa, UniProt Q0JBA9 1-250) (assay: protein-binding microarray (RPBM); PBS, 2% BSA, 51.3 ng/ul salmon testes DNA, 50 uM zinc acetate, 200 nM TF, 25 C, 1 h; high values mean tight binding). Details: protein: recombinant; tags: N-terminal polyhistidine and DsRed monomer fusion (pET32a); label: CyDye5-dUTP incorporated in the synthesized complementary strand; 3' TTTTT single-stranded linker to array surface; dsDNA, one strand shown.
Chain of OsWRKY34 (Q0JBA9 entry or part of it): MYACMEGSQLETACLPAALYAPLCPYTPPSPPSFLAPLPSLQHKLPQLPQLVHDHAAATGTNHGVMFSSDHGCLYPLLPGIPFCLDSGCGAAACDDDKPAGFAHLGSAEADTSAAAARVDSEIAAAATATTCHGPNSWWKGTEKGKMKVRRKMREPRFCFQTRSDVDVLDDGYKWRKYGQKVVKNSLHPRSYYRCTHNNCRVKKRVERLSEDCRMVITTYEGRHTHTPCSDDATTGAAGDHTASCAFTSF
Method in brief: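 Transcription factors, each fused N-terminally to a polyhistidine tag and DsRed, were expressed in E. coli BL21-CodonPlus and purified on Ni–NTA. A custom Agilent array was made double-stranded by primer extension with Cy5-dUTP and blocked with 2% BSA. It was incubated with 200 nM protein in PBS, 2% BSA, salmon testes DNA and 50 µM zinc acetate at 25 °C for 1 h, then washed. The binding signal is per-feature fluorescence intensity (arbitrary units) read on an Axon 4000B scanner.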

Sequence | binding signal
CTAACATTCCCTATGCGGAAACACACACATTCATGCACACCGGAGTCACCTAGTGCAG | 8860 fluorescence intensity (a.u.)
AAACTTAGCAAGAGCTCTGACCTATTGGAAAATTTTCTTTCGGAGTCACCTAGTGCAG | 9480 fluorescence intensity (a.u.)
GTATTATGGGTGGAGGCGGGCGGCTGAGCTGTTCCTGGGCCGGAGTCACCTAGTGCAG | 8880 fluorescence intensity (a.u.)
AGAATCTGACGTTTTATTTCTGAAACTTTCTTTGCATGCACGGAGTCACCTAGTGCAG | 8030 fluorescence intensity (a.u.)
AACTCTAATTTACTGTTGGTTGGTGCAATATCAGATGGATCGGAGTCACCTAGTGCAG | 8900 fluorescence intensity (a.u.)
CGTAGGCCACGCCACCTCACCCTGTTGACCGAGTCAAACCCGGAGTCACCTAGTGCAG | 11900 fluorescence intensity (a.u.)
GTGATGTGCTGCAACCTCGCCGCCAGCCGCGCCCTGTGCGCGGAGTCACCTAGTGCAG | 8560 fluorescence intensity (a.u.)
ATTGTCTTGGCTGCTGTCTTTATAGTATTCACTCATCTGCCGGAGTCACCTAGTGCAG | 18500 fluorescence intensity (a.u.)
GCCATCTCGCCTAAATAAAACCGCGCTACCCATCGACCGACGGAGTCACCTAGTGCAG | 9280 fluorescence intensity (a.u.)
GGGGCTGTTTGGTTTCCAGGGACTTATTCCAAGTCCCTGTCGGAGTCACCTAGTGCAG | 9750 fluorescence intensity (a.u.)
TGGTTTGGTTACTGGTTTAGTGCTTGAATTAATGTGGCACCGGAGTCACCTAGTGCAG | 18400 fluorescence intensity (a.u.)
TTCGTGCACGCGGTCCATGCACCAGCCACCATTCCCTTCGCGGAGTCACCTAGTGCAG | 8350 fluorescence intensity (a.u.)
TTGTTTCTGTTCATTTTTCTCTATAGTACTTGCTAGGTGACGGAGTCACCTAGTGCAG | 11500 fluorescence intensity (a.u.)
TGGCGGCGTGGAGCCGCGAGGGCGGTGGCGGCGGGGAGTTCGGAGTCACCTAGTGCAG | 10400 fluorescence intensity (a.u.)
TCGATCGGTTGGTTGGTTGGTTTTGTTGGATTTTTTTCCTCGGAGTCACCTAGTGCAG | 18700 fluorescence intensity (a.u.)
ACTTTTTCCGAACCAAAATGGACTTCTTCCTTACGGTTACCGGAGTCACCTAGTGCAG | 8390 fluorescence intensity (a.u.)
GCGCGCGGGTGAGGAGGAGGAGGGGATGGGGAGGGGCCCGCGGAGTCACCTAGTGCAG | 17700 fluorescence intensity (a.u.)
ATGTCGGCGGCGGGCGGCGGCGGCGGCGTGGGGAAGGTGGCGGAGTCACCTAGTGCAG | 9040 fluorescence intensity (a.u.)
TCCCCTTCGCCCTTCGTCGTCGTCGTCGTCGTCGTTCGTCCGGAGTCACCTAGTGCAG | 8050 fluorescence intensity (a.u.)
GCTTGCTTTGTCACATGCAGTTTTACACCTTTTATTTCTCCGGAGTCACCTAGTGCAG | 10400 fluorescence intensity (a.u.)
CATCGGATATTGTATTATGGTGTTGTATGGGTTGTTCGGGCGGAGTCACCTAGTGCAG | 14000 fluorescence intensity (a.u.)

Sequence | binding signal
AGTCAATATCTTGCTTTGATACCTTTTTTTTTGCATTTTTCGGAGTCACCTAGTGCAG | 8050 fluorescence intensity (a.u.)
GGGGCGTCCCGGGAGGGGAGGGAGATGGGGAGGGAGCGGACGGAGTCACCTAGTGCAG | 16800 fluorescence intensity (a.u.)
TATCTTAGGGCATGTTTGGTTGTACGGATCGTACCTGACTCGGAGTCACCTAGTGCAG | 9620 fluorescence intensity (a.u.)
TTTCCGGTTTTTCCAATATTTTTCGATACCGTTTTCATTTCGGAGTCACCTAGTGCAG | 12800 fluorescence intensity (a.u.)
GTATTTTAATGTATGACATTGTTGACTTTTTGATTAACGTCGGAGTCACCTAGTGCAG | 13000 fluorescence intensity (a.u.)
GTCAAACATGTGCTAAAAAGTCAACAGTGTCAAACATTTCCGGAGTCACCTAGTGCAG | 9540 fluorescence intensity (a.u.)
TTCTCTCCCTCCCGGCCGCCGCCCCGCCCCGCCCATCTTGCGGAGTCACCTAGTGCAG | 9110 fluorescence intensity (a.u.)
GGGGTGGCGGTGGCGGTGGTGGTGGTGGTGGTGGTGGAGTCGGAGTCACCTAGTGCAG | 41600 fluorescence intensity (a.u.)
GGAGCATGTTCAACCATTCATTGTTTTCTCTATTGCATAACGGAGTCACCTAGTGCAG | 8070 fluorescence intensity (a.u.)
AGGAAAACACTTAGATGGGCCGGATTACTTATCGAAATTTCGGAGTCACCTAGTGCAG | 8360 fluorescence intensity (a.u.)
TGTTCTCTCCTGCCTCCACACTTTCTGGCACGGTACAAAACGGAGTCACCTAGTGCAG | 8370 fluorescence intensity (a.u.)
ATTCGTGCTCAGTTGTTTCTTTTCCAACTCCGGCGTCCTCCGGAGTCACCTAGTGCAG | 8150 fluorescence intensity (a.u.)
GTTTCAAAATATTTGACACCGTTGACTTTTTAGTACGTGTCGGAGTCACCTAGTGCAG | 19100 fluorescence intensity (a.u.)
TTTGGGGCGCGGGTGGGTGGCTGGGTGCGCGTCGATCGTGCGGAGTCACCTAGTGCAG | 10900 fluorescence intensity (a.u.)
CTATAAATACACGACGTCTCTCCGCTGGCTTACACACAACCGGAGTCACCTAGTGCAG | 10100 fluorescence intensity (a.u.)
AAGACATGTGAATTTTGGTGGGATGTGGATGGGGAATTGACGGAGTCACCTAGTGCAG | 9840 fluorescence intensity (a.u.)
ACTTTTTTAAATATGTTTGACCGTTCGTTTTATTCAAAAACGGAGTCACCTAGTGCAG | 8320 fluorescence intensity (a.u.)
GGAGGGCGGTGGCGAGGGCGGCGGTGGCGCGGATGCTGGACGGAGTCACCTAGTGCAG | 8960 fluorescence intensity (a.u.)
TTTTTATATACCGGTAAATATCCGCTACCGTATTCGTTCCCGGAGTCACCTAGTGCAG | 10200 fluorescence intensity (a.u.)
TCTCCTCCATCATCGCAGCCAACTCCAACATCCTGAGCTCCGGAGTCACCTAGTGCAG | 9510 fluorescence intensity (a.u.)
TTGATCCTGCTTTTAGTTATAGTTTTTGTTAGGGTGTATTCGGAGTCACCTAGTGCAG | 10100 fluorescence intensity (a.u.)
